Assay results from ChEMBL document CHEMBL1961873, “Compounds: GSK PKIS; Assays: Nanosyn kinase panel” (2012).

Molecular target: T1, Mitogen-activated protein kinase kinase kinase kinase 2 (Homo sapiens) (UniProt Q12851);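 further: reported value is a mean of MAP4K2 inhibition at 1 µM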
T1 sequence (whole entry): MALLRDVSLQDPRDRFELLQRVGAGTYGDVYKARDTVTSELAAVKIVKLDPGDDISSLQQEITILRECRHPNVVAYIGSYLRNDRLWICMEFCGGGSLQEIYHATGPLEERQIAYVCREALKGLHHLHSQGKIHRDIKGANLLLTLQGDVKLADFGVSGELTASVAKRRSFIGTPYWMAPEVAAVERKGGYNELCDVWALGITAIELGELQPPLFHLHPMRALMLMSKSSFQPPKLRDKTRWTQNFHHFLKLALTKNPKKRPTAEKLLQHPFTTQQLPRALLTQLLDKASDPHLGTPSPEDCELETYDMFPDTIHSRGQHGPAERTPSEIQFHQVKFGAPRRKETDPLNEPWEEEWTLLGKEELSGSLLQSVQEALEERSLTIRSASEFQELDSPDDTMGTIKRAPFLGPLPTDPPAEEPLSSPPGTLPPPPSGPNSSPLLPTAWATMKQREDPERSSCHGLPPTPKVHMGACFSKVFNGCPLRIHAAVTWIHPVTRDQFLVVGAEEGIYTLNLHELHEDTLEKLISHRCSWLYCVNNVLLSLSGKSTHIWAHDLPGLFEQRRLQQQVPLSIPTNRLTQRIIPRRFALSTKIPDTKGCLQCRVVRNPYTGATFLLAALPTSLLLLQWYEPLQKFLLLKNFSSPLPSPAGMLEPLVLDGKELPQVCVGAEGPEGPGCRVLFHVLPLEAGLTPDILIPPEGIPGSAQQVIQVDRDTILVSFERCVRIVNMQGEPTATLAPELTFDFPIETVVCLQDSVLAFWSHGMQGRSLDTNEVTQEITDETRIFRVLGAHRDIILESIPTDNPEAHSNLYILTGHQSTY
Conditions: at 1 µM

Row | Compound | inhibition [%]
1 | c1ccc(COc2ccc(Nc3ncnc4ccc(-c5ccco5)cc34)cc2)cc1 | 2.66
2 | COc1ccc2[nH]c3c4[nH]c5ccc(OC)cc5c4c4c(c3c2c1)C(=O)NC4=O | 12.1
3 | CC1=C(C(=O)Nc2cc(Cl)c3[nH]ncc3c2)C(c2ccc(C(F)(F)F)cc2)CC(=O)N1 (stereo unspecified) | 3.92
4 | Cc1cccc(Nc2ncc(-c3ccccc3)o2)c1 | 4.15
5 | Clc1ccc(-c2nn3ncccc3c2-c2ccnc(Nc3ccccc3)n2)cc1 | 5.08
6 | Cc1ccc(O)cc1Nc1ccnc2cc(-c3ccccn3)ccc12 | 26.4
7 | FC(F)(F)c1cccc(-c2nn3ncccc3c2-c2ccnc(Nc3ccc4c(c3)OCCO4)n2)c1 | 12.2
8 | Nc1nc(-c2cccc(Cl)c2)c(-c2ccc3ncccc3n2)s1 | 3.7
9 | COc1ccc2c(-c3ccnc(Nc4cccc(OC(F)(F)F)c4)n3)cnn2n1 | 5.46
10 | CCN(CC)S(=O)(=O)c1ccc(OC)c(Nc2ncc(-c3ccccc3)o2)c1 | 1.77
11 | COc1ccc(-c2oc3ncnc(N)c3c2-c2ccc(NC(=O)Nc3cc(C(F)(F)F)ccc3F)cc2)cc1 | 47.2
12 | CS(=O)(=O)CCNCc1ccc(-c2ccc3ncnc(Nc4ccc(OCc5ccccc5)c(C(F)(F)F)c4)c3c2)o1 | 1.46
13 | NS(=O)(=O)c1ccc(Nc2ncc(-c3ccccc3)o2)cc1 | 8.73
14 | CN1CCC(n2cnc(-c3ccc(F)cc3)c2-c2ccnc(Nc3ccccc3)n2)CC1 | 10.3
15 | CCCN(CCS(C)(=O)=O)Cc1ccc(-c2ccc3ncnc(Nc4ccc(OCc5cccc(F)c5)c(Cl)c4)c3c2)o1 | 2.9
16 | CN(C)CCOc1ccc(-c2nc(-c3ccncc3)c(-c3ccc4c(c3)CC/C4=N\O)[nH]2)cc1 | 3.44
17 | CCn1c(-c2nonc2N)nc2c(C#CC(C)(C)O)ncc(OC3CCNCC3)c21 | 3.12

Row | Compound | inhibition [%]
18 | COc1ccc(CNC(=O)c2ccc(-c3cc(-c4nnc(C)o4)ccc3C)cc2)cc1 | 6.93
19 | [O-][S+]1CCN(Cc2ccc(-c3ccc4ncnc(Nc5ccc(OCc6cccc(F)c6)c(Cl)c5)c4c3)o2)CC1 | 5.19
20 | Nc1ncc(-c2cccc(S(N)(=O)=O)c2)c2scc(-c3ccc(F)c(Cl)c3)c12 | 31.4
21 | Nc1nc(-c2ccc(F)cc2)c(-c2ccc3ncccc3n2)s1 | 3.82
22 | Cc1cccc2c1NC(=O)/C2=N\Nc1ccc(S(N)(=O)=O)cc1 | 0.8
23 | N#Cc1c(NC(=O)CN2CCOCC2)sc2c1CCCC2 | 2.67
24 | CNC(=O)c1cncc(/C=C/c2ccccc2Cl)c1 | 2.04
25 | c1ccc(-c2nc3n(c2-c2ccc4c(c2)OCO4)CCC3)nc1 | 2.78
26 | CCCN1CCC(c2ccc(Nc3nc(Nc4cc(F)ccc4C(N)=O)c4cc[nH]c4n3)c(OC)c2)CC1 | 51.6
27 | CNC(=O)c1cccc(C#Cc2cncnc2Nc2ccc(OCc3cccc(F)c3)c(Cl)c2)c1 | 0.34
28 | Fc1ccc(-c2cc(-c3c[nH]nc3-c3ccccn3)ccn2)cc1 | 1.6
29 | COc1ccc(-c2cc3c(N)ncnc3o2)cc1 | 4.72
30 | CC(C)(CO)CNC(=O)c1ccc2c(c1)/C(=N/Nc1ccc(S(N)(=O)=O)cc1)C(=O)N2 | 3.15
31 | COc1cccc(-c2c[nH]c3c(N/N=C/c4ccncc4)ncnc23)c1 | 11.9
32 | CCc1nn2ncccc2c1-c1ccnc(NC2CC2)n1 | 3.67
33 | NC(=O)c1sc(-n2cnc3ccc(C(F)(F)F)cc32)cc1OCc1ccccc1Br | 8.19

Molecular target: Mitogen-activated protein kinase kinase kinase kinase 4 (Homo sapiens) (UniProt O95819)
Sequence (O95819 2-1239 limits assumed): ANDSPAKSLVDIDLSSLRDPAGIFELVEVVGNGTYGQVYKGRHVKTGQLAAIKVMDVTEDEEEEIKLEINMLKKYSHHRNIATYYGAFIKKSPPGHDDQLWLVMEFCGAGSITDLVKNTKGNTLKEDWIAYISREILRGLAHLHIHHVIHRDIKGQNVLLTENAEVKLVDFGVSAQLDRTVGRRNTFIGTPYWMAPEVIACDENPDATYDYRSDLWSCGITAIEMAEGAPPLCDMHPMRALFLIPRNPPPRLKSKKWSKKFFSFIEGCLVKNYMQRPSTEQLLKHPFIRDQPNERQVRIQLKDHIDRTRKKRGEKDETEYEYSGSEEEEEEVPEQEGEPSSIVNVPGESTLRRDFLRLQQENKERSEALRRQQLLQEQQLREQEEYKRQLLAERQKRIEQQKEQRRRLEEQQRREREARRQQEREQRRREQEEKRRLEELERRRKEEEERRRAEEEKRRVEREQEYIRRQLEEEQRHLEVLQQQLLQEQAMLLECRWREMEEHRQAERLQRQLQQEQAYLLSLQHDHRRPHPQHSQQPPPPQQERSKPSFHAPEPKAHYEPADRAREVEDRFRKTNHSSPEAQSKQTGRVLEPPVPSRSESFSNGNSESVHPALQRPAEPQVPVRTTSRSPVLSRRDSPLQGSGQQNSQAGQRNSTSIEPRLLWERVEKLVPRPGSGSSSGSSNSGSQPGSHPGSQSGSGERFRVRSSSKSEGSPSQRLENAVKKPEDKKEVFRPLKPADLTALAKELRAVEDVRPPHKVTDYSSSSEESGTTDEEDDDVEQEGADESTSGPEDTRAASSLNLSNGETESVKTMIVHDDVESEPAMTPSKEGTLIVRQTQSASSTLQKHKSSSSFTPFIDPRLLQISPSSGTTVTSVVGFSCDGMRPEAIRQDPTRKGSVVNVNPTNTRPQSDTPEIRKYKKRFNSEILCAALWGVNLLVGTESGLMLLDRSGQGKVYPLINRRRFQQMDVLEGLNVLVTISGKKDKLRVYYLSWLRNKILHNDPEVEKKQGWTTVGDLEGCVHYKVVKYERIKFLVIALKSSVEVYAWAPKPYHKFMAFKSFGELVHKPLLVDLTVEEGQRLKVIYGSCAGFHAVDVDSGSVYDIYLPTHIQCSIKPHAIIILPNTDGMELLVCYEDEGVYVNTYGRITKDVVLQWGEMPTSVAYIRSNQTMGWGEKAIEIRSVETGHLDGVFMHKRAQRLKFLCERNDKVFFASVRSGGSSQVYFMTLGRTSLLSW
Conditions: at 0.1 µM

Row | Compound | inhibition [%]
34 | c1ccc(COc2ccc(Nc3ncnc4ccc(-c5ccco5)cc34)cc2)cc1 | 2.01
35 | COc1ccc2[nH]c3c4[nH]c5ccc(OC)cc5c4c4c(c3c2c1)C(=O)NC4=O | 84.6
36 | CC1=C(C(=O)Nc2cc(Cl)c3[nH]ncc3c2)C(c2ccc(C(F)(F)F)cc2)CC(=O)N1 (stereo unspecified) | 2.89
37 | Cc1cccc(Nc2ncc(-c3ccccc3)o2)c1 | 2.79
38 | Clc1ccc(-c2nn3ncccc3c2-c2ccnc(Nc3ccccc3)n2)cc1 | 5.07
39 | Cc1ccc(O)cc1Nc1ccnc2cc(-c3ccccn3)ccc12 | 26.7
40 | FC(F)(F)c1cccc(-c2nn3ncccc3c2-c2ccnc(Nc3ccc4c(c3)OCCO4)n2)c1 | 7.12
41 | Nc1nc(-c2cccc(Cl)c2)c(-c2ccc3ncccc3n2)s1 | 12.6
42 | COc1ccc2c(-c3ccnc(Nc4cccc(OC(F)(F)F)c4)n3)cnn2n1 | 4.63
43 | CCN(CC)S(=O)(=O)c1ccc(OC)c(Nc2ncc(-c3ccccc3)o2)c1 | 2.08
44 | COc1ccc(-c2oc3ncnc(N)c3c2-c2ccc(NC(=O)Nc3cc(C(F)(F)F)ccc3F)cc2)cc1 | 5.29
45 | CS(=O)(=O)CCNCc1ccc(-c2ccc3ncnc(Nc4ccc(OCc5ccccc5)c(C(F)(F)F)c4)c3c2)o1 | 2.98
46 | NS(=O)(=O)c1ccc(Nc2ncc(-c3ccccc3)o2)cc1 | 12.4
47 | CN1CCC(n2cnc(-c3ccc(F)cc3)c2-c2ccnc(Nc3ccccc3)n2)CC1 | 4.88
48 | CCCN(CCS(C)(=O)=O)Cc1ccc(-c2ccc3ncnc(Nc4ccc(OCc5cccc(F)c5)c(Cl)c4)c3c2)o1 | 1.66
49 | CN(C)CCOc1ccc(-c2nc(-c3ccncc3)c(-c3ccc4c(c3)CC/C4=N\O)[nH]2)cc1 | 9.59
50 | CCn1c(-c2nonc2N)nc2c(C#CC(C)(C)O)ncc(OC3CCNCC3)c21 | 2.72

Row | Compound | inhibition [%]
51 | COc1ccc(CNC(=O)c2ccc(-c3cc(-c4nnc(C)o4)ccc3C)cc2)cc1 | 3.14
52 | [O-][S+]1CCN(Cc2ccc(-c3ccc4ncnc(Nc5ccc(OCc6cccc(F)c6)c(Cl)c5)c4c3)o2)CC1 | 7.46
53 | Nc1ncc(-c2cccc(S(N)(=O)=O)c2)c2scc(-c3ccc(F)c(Cl)c3)c12 | 78.5
54 | Nc1nc(-c2ccc(F)cc2)c(-c2ccc3ncccc3n2)s1 | 17.7
55 | Cc1cccc2c1NC(=O)/C2=N\Nc1ccc(S(N)(=O)=O)cc1 | 10.1
56 | N#Cc1c(NC(=O)CN2CCOCC2)sc2c1CCCC2 | 10.5
57 | CNC(=O)c1cncc(/C=C/c2ccccc2Cl)c1 | 2.52
58 | c1ccc(-c2nc3n(c2-c2ccc4c(c2)OCO4)CCC3)nc1 | 2.84
59 | CCCN1CCC(c2ccc(Nc3nc(Nc4cc(F)ccc4C(N)=O)c4cc[nH]c4n3)c(OC)c2)CC1 | 28.1
60 | CNC(=O)c1cccc(C#Cc2cncnc2Nc2ccc(OCc3cccc(F)c3)c(Cl)c2)c1 | -0.86
61 | Fc1ccc(-c2cc(-c3c[nH]nc3-c3ccccn3)ccn2)cc1 | 13.7
62 | COc1ccc(-c2cc3c(N)ncnc3o2)cc1 | 2
63 | CC(C)(CO)CNC(=O)c1ccc2c(c1)/C(=N/Nc1ccc(S(N)(=O)=O)cc1)C(=O)N2 | 0.68
64 | COc1cccc(-c2c[nH]c3c(N/N=C/c4ccncc4)ncnc23)c1 | 26
65 | CCc1nn2ncccc2c1-c1ccnc(NC2CC2)n1 | 0.62
66 | NC(=O)c1sc(-n2cnc3ccc(C(F)(F)F)cc32)cc1OCc1ccccc1Br | 4.62
